Laboratory results from publication PMC7819943, “Rice protein-binding microarrays: a tool to detect cis-acting elements near promoter regions in rice”.
In all, about 39,000 sequences were measured (“fluorescence intensity (a.u.)”: median about 4,300, highest 2% from about 39,000 on). Shown is part of a subset that was picked to be rich in the highest values.

Target: T1, OsSMF1 (Oryza sativa, UniProt Q6ZLB0 1-436)
T1 sequence: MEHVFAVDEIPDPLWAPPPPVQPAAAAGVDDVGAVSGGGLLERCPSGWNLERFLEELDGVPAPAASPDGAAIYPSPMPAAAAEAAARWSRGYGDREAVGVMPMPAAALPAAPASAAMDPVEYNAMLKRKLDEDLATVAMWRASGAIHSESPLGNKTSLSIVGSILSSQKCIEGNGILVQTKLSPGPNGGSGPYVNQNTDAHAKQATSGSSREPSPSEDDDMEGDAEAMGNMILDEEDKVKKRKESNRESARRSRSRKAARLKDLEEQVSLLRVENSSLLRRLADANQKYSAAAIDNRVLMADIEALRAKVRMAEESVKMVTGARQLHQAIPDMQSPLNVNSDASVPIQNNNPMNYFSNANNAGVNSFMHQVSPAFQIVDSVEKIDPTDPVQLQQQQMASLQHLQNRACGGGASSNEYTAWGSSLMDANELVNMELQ
Assay: protein-binding microarray (RPBM); PBS, 2% BSA, 51.3 ng/ul salmon testes DNA, 50 uM zinc acetate, 200 nM TF, 25 C, 1 h; high values mean tight binding
Settings: protein: recombinant; tags: N-terminal polyhistidine and DsRed monomer fusion (pET32a); chain copies: 2; label: CyDye5-dUTP incorporated in the synthesized complementary strand; 3' TTTTT single-stranded linker to array surface; dsDNA, one strand shown
Outline: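 In PBS with 2% BSA, salmon testes DNA and 50 µM zinc acetate, 200 nM protein was incubated on a custom Agilent array at 25 °C for 1 h and then washed off. The array had been made double-stranded by primer extension with Cy5-dUTP and blocked with 2% BSA. The proteins were transcription factors fused N-terminally to polyhistidine and DsRed, expressed in E. coli BL21-CodonPlus and purified on Ni–NTA. The binding signal is per-feature fluorescence intensity (arbitrary units) from an Axon 4000B scanner.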

| Sequence | binding signal |
| --- | --- |
| TTCTTCCTATATAAGCACAACACACGTCCTTACTTGTGTGCGGAGTCACCTAGTGCAG | 5410 fluorescence intensity (a.u.) |
| TCGAAAACTTTTCAGCCACGTGATGTTGGCAATCGCTGTTCGGAGTCACCTAGTGCAG | 7190 fluorescence intensity (a.u.) |
| CTCCTCCTCCGGCCACGTCGACGTCGCACCAACCGCCGCCCGGAGTCACCTAGTGCAG | 14700 fluorescence intensity (a.u.) |
| CTCTCCTCTTTGCATGCATTCCTCCTGCCAAGAGTGCTGACGGAGTCACCTAGTGCAG | 3400 fluorescence intensity (a.u.) |
| GGATGGACGTGTGGGGCCTCGCCGTCAGCATTTGCTCCTTCGGAGTCACCTAGTGCAG | 4560 fluorescence intensity (a.u.) |
| GATCTCCTTTACACGTGATGTTGACGTGGCGTTTAGGTGGCGGAGTCACCTAGTGCAG | 26500 fluorescence intensity (a.u.) |
| AACTACACACAAAGCCGAGCCAAAGTCTCTAGGTCAAAGTCGGAGTCACCTAGTGCAG | 20600 fluorescence intensity (a.u.) |
| ACTTTTCCGTCACATCGTTTTAATTTCTTTAAACTTTTAACGGAGTCACCTAGTGCAG | 4680 fluorescence intensity (a.u.) |
| GATTGGTAGTATTTAGTTGTGTATAATGTATTATTAGGTTCGGAGTCACCTAGTGCAG | 3720 fluorescence intensity (a.u.) |
| ACTTTGTACTAGTTTTCATATTATGTCATTCTTTAACCATCGGAGTCACCTAGTGCAG | 3650 fluorescence intensity (a.u.) |
| GGCTATTGGGAGCCACGTCAGCCGGTGGCCTCCGCCATCGCGGAGTCACCTAGTGCAG | 22600 fluorescence intensity (a.u.) |
| GCTTTGCATAGGCACTTTCAAAACTAGATATTAGTAACGCCGGAGTCACCTAGTGCAG | 51000 fluorescence intensity (a.u.) |
| TATGCCAAAGAGAAGCCTCGTCAGCCATCCCTTTGGCCACCGGAGTCACCTAGTGCAG | 7800 fluorescence intensity (a.u.) |
| TTAATACGTATGAATATATAAAGTTTATATATGCATGTACCGGAGTCACCTAGTGCAG | 63000 fluorescence intensity (a.u.) |
| TGGGGCCCACATCCCGCACCACTCGGATTCGGATTTCCTCCGGAGTCACCTAGTGCAG | 52200 fluorescence intensity (a.u.) |
| GTGTGAAACTCATACAAATATAAAATTACTGAACTACCGTCGGAGTCACCTAGTGCAG | 49600 fluorescence intensity (a.u.) |
| CACCGCGACGCACATACCCACCCGCCGGCCACGCACGAGACGGAGTCACCTAGTGCAG | 4460 fluorescence intensity (a.u.) |
| AAAATTTATTCATCCATCGTCATAATTTTAATTATATGCACGGAGTCACCTAGTGCAG | 4150 fluorescence intensity (a.u.) |
| ACGCAGTCACGCAGACCACAGGGCGATGCAGCGGACCGACCGGAGTCACCTAGTGCAG | 40900 fluorescence intensity (a.u.) |
| AAGAGATGGGGATTAAACCAATTGGGCCGAAAGATATGTCCGGAGTCACCTAGTGCAG | 41200 fluorescence intensity (a.u.) |

| Sequence | binding signal |
| --- | --- |
| CACAAGTTCTCCTACGCTGACTCCTCTCTTGGAACTTCAGCGGAGTCACCTAGTGCAG | 5030 fluorescence intensity (a.u.) |
| CTCGAGAGTTATTTATTATTTATATTTCCAAAGGTTTGACCGGAGTCACCTAGTGCAG | 25900 fluorescence intensity (a.u.) |
| GCTGAGCAGGAGAGGGGCGCCGATCTCCATCCGGCGAGCACGGAGTCACCTAGTGCAG | 5450 fluorescence intensity (a.u.) |
| CCCAGCCCACAAAGGAAGCGAGATCACAATTTCTGGGCCGCGGAGTCACCTAGTGCAG | 3400 fluorescence intensity (a.u.) |
| GGGCCCCTCCCAAATCTCCCATGGTTCCATCCATCCCCATCGGAGTCACCTAGTGCAG | 3890 fluorescence intensity (a.u.) |
| CCAGCCCCGCGCCGGCCGCCGTCCGTCCGCCCGCGCGCGGCGGAGTCACCTAGTGCAG | 3540 fluorescence intensity (a.u.) |
| TTTCAATTATTTAGGTATTAACATTAACTACTTTACTAACCGGAGTCACCTAGTGCAG | 14800 fluorescence intensity (a.u.) |
| CACCACCCTAAATGGAATAAGAAAATTCTTATTTGTGAATCGGAGTCACCTAGTGCAG | 3440 fluorescence intensity (a.u.) |
| ATTGAATATAATTGGATATAAACAGTTTAAAACTATACTCCGGAGTCACCTAGTGCAG | 5510 fluorescence intensity (a.u.) |
| TGAGCCACGCACTGAACACGACCGTTCGATCCCCTCAAGGCGGAGTCACCTAGTGCAG | 3810 fluorescence intensity (a.u.) |
| CCGGACCAAAATGACGTGCCTTAGGCCGGGCCGCCAGCCTCGGAGTCACCTAGTGCAG | 3830 fluorescence intensity (a.u.) |
| GGTGTGTATTGACGCACCACGTATGTCTATCTTCTTTCGTCGGAGTCACCTAGTGCAG | 3820 fluorescence intensity (a.u.) |
| GTCCGTCGCGCGTCACCGCGTGCCTCGCCACGCCCACGCCCGGAGTCACCTAGTGCAG | 5090 fluorescence intensity (a.u.) |
| GCTAATTTGACTCGGTTTTCATCTGACGTGGCATTGACGTCGGAGTCACCTAGTGCAG | 41400 fluorescence intensity (a.u.) |
| ATACCGGTGCGTTACAACGAGGTGAATGTTATTTTAATTTCGGAGTCACCTAGTGCAG | 25200 fluorescence intensity (a.u.) |
| GCCCAGCGTGCACGGCGCGACGGACTCGCGCGGCACTAGCCGGAGTCACCTAGTGCAG | 5790 fluorescence intensity (a.u.) |
| CCTCTAGATCCTCTATGGTACTATATGTACAGTGCTGTTTCGGAGTCACCTAGTGCAG | 42900 fluorescence intensity (a.u.) |
| CGCGCCATCGGCACGCTGGGCCAACACGGCACGGTGGACCCGGAGTCACCTAGTGCAG | 3820 fluorescence intensity (a.u.) |
| CGGTGTTTGTAATTCATTTTATATAATGAAAATGGATTATCGGAGTCACCTAGTGCAG | 44600 fluorescence intensity (a.u.) |
| CCTCCTGTCAGACTGTCGTCAGTGTCACACTGTCACTGTCCGGAGTCACCTAGTGCAG | 6520 fluorescence intensity (a.u.) |

| Sequence | binding signal |
| --- | --- |
| GGTGGCGGCGCGGGCCGGGCGGCGGCGGCGGCGGCGGCTCCGGAGTCACCTAGTGCAG | 40400 fluorescence intensity (a.u.) |
| CGGCCCACCCACCAACCACCACCACCACCACCACACCCGCCGGAGTCACCTAGTGCAG | 3740 fluorescence intensity (a.u.) |
| ATTATTAAAATATATAAATATTGAATTTAATAAAATAATTCGGAGTCACCTAGTGCAG | 26400 fluorescence intensity (a.u.) |
| AATTACCACCCTAACTCAATTAGAAGCGGTTTTCAGCCTACGGAGTCACCTAGTGCAG | 52400 fluorescence intensity (a.u.) |
| TTGTAGAAGTTGAATTTGGTTTTACATATTTGTGGAGTGACGGAGTCACCTAGTGCAG | 61600 fluorescence intensity (a.u.) |
| ACAACAGCTCGATCCATCCACGCGCGCGTGACGGCTCGGCCGGAGTCACCTAGTGCAG | 4690 fluorescence intensity (a.u.) |
| GCCGCTTCGATGCTGGCGGCAGGGTGGGGCGGGGATGCCTCGGAGTCACCTAGTGCAG | 6170 fluorescence intensity (a.u.) |
| AACCATAATGTTTGTGACACATTAAGGGCCTGTTCACTTTCGGAGTCACCTAGTGCAG | 3660 fluorescence intensity (a.u.) |
| GCGCGCCACGCCACGCCACGCGCCCACGCCTCGCCTCGCCCGGAGTCACCTAGTGCAG | 10000 fluorescence intensity (a.u.) |
| AGAGGCATGGGAGTCATGTTCAGGGTGATGGGAGATGGAGCGGAGTCACCTAGTGCAG | 3260 fluorescence intensity (a.u.) |
| TGTTTAATAATAAATTTAGTAACATCAATTTTACATGATTCGGAGTCACCTAGTGCAG | 46100 fluorescence intensity (a.u.) |
| CGGCCGCGTCAGGGAGGACGCCGCGCGGCACTACTTCCGGCGGAGTCACCTAGTGCAG | 3870 fluorescence intensity (a.u.) |
| TGTTGATGGCGTCATTATTTACATGGTATGGTGCATTTGGCGGAGTCACCTAGTGCAG | 14600 fluorescence intensity (a.u.) |
| TCAGATAGCCACCATGACATGTATCAGTACATGCAGTGATCGGAGTCACCTAGTGCAG | 4480 fluorescence intensity (a.u.) |
| AGAACCTTCCGCGCTTCCGTGCTCCCCACCGCCACCTCGCCGGAGTCACCTAGTGCAG | 3430 fluorescence intensity (a.u.) |
| ATGCACACACATACAACGAAAACCAGAGATCAACAGGTGCCGGAGTCACCTAGTGCAG | 45100 fluorescence intensity (a.u.) |
| AAAATATATTACTACCTCCGTTTCATATTATAAGACTTTCCGGAGTCACCTAGTGCAG | 65400 fluorescence intensity (a.u.) |
| ATATTCGTCTCTATCGCTTAAGGCGGTTAGTTGCGTGTCACGGAGTCACCTAGTGCAG | 3930 fluorescence intensity (a.u.) |
| GTTCCATTCCAATCCCATGAAAGCAACAGCGCTGCCTATCCGGAGTCACCTAGTGCAG | 35800 fluorescence intensity (a.u.) |
| GTCCAATTTAATGCTGACGTTGCTGATGGAATGCCGTGGACGGAGTCACCTAGTGCAG | 10500 fluorescence intensity (a.u.) |
